Laboratory results from PubChem BioAssay AID2029 (NMMLSC, 2009).
Out of some 320,000 compounds screened, about 210 (0.066%) were called active. Only a selection was taken, and actives are over-represented in it overall. A number with no mark means an inactive call.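 The calls were made as follows: active = GFP response relative to DMSO above a set limit, near the screen mean plus 3 SD (cut at about 150% in these data); inconclusive = Fewer than 70 cells measured for a yeast strain; inactive = the rest.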

test: TOR pathway RTG branch CIT2 reporter changes – S. cerevisiae, GFP fusion, multiplex flow cytometry, MLPCN library, primary screen (AID 2029);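 also: ratio of well median GFP fluorescence to mean of DMSO wells on the plate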; settings: S. cerevisiae CIT2-GFP strain, 3 h, at 10 µM, active compounds read high, 100 means same as DMSO wells

| SMILES | GFP response vs DMSO |
| --- | --- |
| O=C(CN1CCOCC1)N1CCCc2c1c(=O)oc1ccc(OCc3ccccc3)cc21 | 99% |
| COc1cc([N+](=O)[O-])cc([N+](=O)[O-])c1NC(=O)N1CCOCC1 | 110% |
| O=C(NC1CCN(C(=S)Nc2ccc(Cl)cc2)CC1)C1CCCCC1 | 97.3% |
| CN(NS(=O)(=O)c1cccs1)c1ncc(C(F)(F)F)cc1Cl | 171% [may fluoresce green] (active) |
| Cc1cccc(C)c1NC(=O)C(Cl)C(=O)c1ccccc1 (stereo not drawn) | 87.7% |
| CCCOc1ccc(C2NC(=O)NC(c3ccccc3)=C2C(C)=O)cc1OCC (stereo not drawn) | 98.7% |
| COc1ccc(C2(C)ON(c3ccccc3C(F)(F)F)C2=O)cc1 (stereo not drawn) | 97% |
| CC(=O)Nc1ccc(Nc2nc3c(S(=O)(=O)c4ccc(C)c(C)c4)nnn3c3ccccc23)cc1 | 106% |
| O=S(=O)(c1ccc(F)cc1)N1CCN=C1SCc1cccc(F)c1 | 104% |
| CCN1/C(=C/c2ccc3ccc(C)cc3[n+]2CC)Sc2ccccc21 | 337% [may fluoresce green] (active) |
| C=CCNc1nc(Nc2ccc(Cl)cc2)nc(OC)n1 | 87% |
| CC1CCC(C(C)C)C(=O)/C1=C\c1ccc(NC(=O)CCC(=O)O)cc1 (stereo not drawn) | 103% |
| O=C(NCC(F)(F)F)Nc1nnc(C(F)(F)F)s1 | 97.4% |
| CC(=O)Nc1ccc(NC(=O)C(C)n2c3ccccc3c3nc(=O)cc(C)n32)cc1 (stereo not drawn) | 109% |
| CC1(C)CC(=O)C=C(N2CCOCC2)C1 | 93.2% |
| Cc1ccc(C)c(Cn2nnc3c(=O)[nH]c(C(=O)Nc4ccc(F)cc4)nc32)c1 | 99.3% |
| COc1cc(NS(=O)(=O)c2ccc(N/C=C(\C=O)c3nc4cc(Cl)ccc4o3)cc2)nc(OC)n1 | 103% |

| SMILES | GFP response vs DMSO |
| --- | --- |
| Cc1cccc(CN2CCC(n3nccc3NC(=O)c3ccccc3C)CC2)n1 | 107% |
| COc1ccc(NC(=O)CC(NC(C)c2ccccc2)C(=O)O)cc1 (stereo not drawn) | 101% |
| COc1ccc(NC(=O)CN(Cc2ccccc2)S(C)(=O)=O)cc1OC | 101% |
| Cc1cccc([C@@H]2[C@@H]3C(=O)N(C)C(=O)[C@@H]3[C@@H]3C(=O)Nc4ccccc4C(=O)N23)c1 | 87.5% |
| COc1ccc(N2CCN(C(=O)[C@@H](NC(=O)c3cc(OC)cc(OC)c3)C(C)C)CC2)cc1 | 95.1% |
| COc1ccc(C(=O)N2CCCCC2C(=O)Nc2ccc(-n3nc(C)cc3C)cc2)o1 (stereo not drawn) | 109% |
| O=C(c1ccco1)N1CCN(C(=O)C2CC(c3ccc(Cl)c(Cl)c3)=NO2)CC1 (stereo not drawn) | 89% |
| CN(C)S(=O)(=O)c1cc(C(=O)Nc2ccn(C)n2)c(Cl)cc1Cl | 6000% [may fluoresce green] (active) |
| COc1ccccc1C(CNC(=O)c1ccc(C)c(S(=O)(=O)N2CCCCC2)c1)N(C)C (stereo not drawn) | 97.1% |
| O=C(COC(=O)c1ccc(O)cc1O)c1ccc2c(c1)OCCO2 | 95.1% |
| COC(=O)COc1ccc2c(=O)c(Oc3ccccc3Br)coc2c1 | 100% |
| Cc1cccc(Nc2nc3c(S(=O)(=O)c4ccccc4)nnn3c3ccccc23)c1C | 632% [may fluoresce green] (active) |
| CC1Cc2ccccc2N1CC(=O)Nc1ccc2c(c1)OC(F)(F)O2 (stereo not drawn) | 82.8% |
| Cc1ccc(NC(=O)C(CC(=O)O)C2CCCO2)c(C)c1 (stereo not drawn) | 98.9% |
| O=C(CSc1nnc(Nc2ccccc2F)s1)NC1CCCC1 | 85.1% |
| CCC(C)(C)C1CCC(=NNC(=O)c2ccc(Br)o2)CC1 (stereo not drawn) | 97.7% |
